This is part of a sample that, as a whole, favours compounds with a hit. Of some 83,000 tested, about 20% had one in any assay.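 Values shown are percent growth following 48 h exposure of cells in 96-well plates to a single concentration of compound; below 10 was considered active.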 Unmarked numbers belong to inactive results. Calls of active or inactive are those of the source.
Tests used:
Test in all cases: NCI-60 one-dose screen, 48 h (100 = growth as untreated, 0 = no growth, -100 = all killed)
Conditions in all cases: 10 µM
DU-145 prostate = tested on: DU-145 prostate
K-562 leukemia = tested on: K-562 leukemia
MALME-3M melanoma = tested on: MALME-3M melanoma
MDA-MB-231 breast = tested on: MDA-MB-231 breast
RXF 393 renal = tested on: RXF 393 renal
SF-268 CNS = tested on: SF-268 CNS
SF-295 CNS = tested on: SF-295 CNS
SF-539 CNS = tested on: SF-539 CNS
UACC-257 melanoma = tested on: UACC-257 melanoma
M14 melanoma = tested on: M14 melanoma
HT29 colon = tested on: HT29 colon
SNB-75 CNS = tested on: SNB-75 CNS
SNB-19 CNS = tested on: SNB-19 CNS
U251 CNS = tested on: U251 CNS
PC-3 prostate = tested on: PC-3 prostate
SK-MEL-5 melanoma = tested on: SK-MEL-5 melanoma
LOX IMVI melanoma = tested on: LOX IMVI melanoma
SK-MEL-28 melanoma = tested on: SK-MEL-28 melanoma
HCT-15 colon = tested on: HCT-15 colon
UACC-62 melanoma = tested on: UACC-62 melanoma

Row | SMILES | growth (DU-145 prostate) | growth (K-562 leukemia) | growth (MALME-3M melanoma) | growth (MDA-MB-231 breast) | growth (RXF 393 renal) | growth (SF-268 CNS) | growth (SF-295 CNS) | growth (SF-539 CNS) | growth (UACC-257 melanoma) | growth (M14 melanoma) | growth (HT29 colon) | growth (SNB-75 CNS) | growth (SNB-19 CNS) | growth (U251 CNS) | growth (PC-3 prostate) | growth (SK-MEL-5 melanoma) | growth (LOX IMVI melanoma) | growth (SK-MEL-28 melanoma) | growth (HCT-15 colon) | growth (UACC-62 melanoma)
1 | NC1=NC(c2ccc(Cl)cc2)C2=C(N1)/C(=C/c1ccc(Cl)cc1)CCC2 (stereo not drawn) | 97.2% | 43.5% | 97.7% | 102% | 34.5% | 83.2% | 67.5% | 121% | 79.4% | 11% | 7.71% (active) | 87.3% | 85.7% | 13.9% | 79.5% | 87.5% | -69.6% (active) | 99.2% |  | 
2 | O=C1c2ccccc2C(=O)c2c1ccc1c(=O)n(-c3ccccc3C(F)(F)F)nnc21 | 47.7% | 15.2% | -51.3% (active) | 3.26% (active) | 28.9% | 43.2% | 52.5% | -27.2% (active) | -23.6% (active) |  | 31.5% | 34.6% | 18.2% | 17.7% | 12.9% | -94.3% (active) | -5.7% (active) | 63.5% | 3.36% (active) | 
3 | COC(=O)c1cc2oc(/C=C3/SC(=S)N(N)C3=O)cc2n1Cc1ccccc1 | 32.7% | 7.35% (active) | -69.9% (active) | 6.49% (active) | -19.1% (active) | 46.4% | 68% | 44.7% | 49.6% |  | 63% | 29.3% | 84.5% | 45.3% |  | 45.4% | 34.6% | -71.4% (active) | 47% | 50.6%
4 | CCN(CC)CCOc1cccc2c1C(=O)c1cccc(OCCN(CC)CC)c1C2=O | 27.1% | 27.9% | 52% | 42.4% | 42.4% | 40.8% | 32.5% | 37.3% | 70.7% |  | 13.8% | 53.3% | 31.8% | 24.8% | 32.2% | 72% | 18.2% | 82.5% | 57% | 56.9%
5 | CN(C)CCN(Cc1ccccc1)c1ccc2ccccc2n1 | 107% | 93.4% | 96.5% | 87.2% | 105% | 103% | 88.5% | 106% | 98% |  | 89.7% | 82% | 95.6% | 94.2% | 81.4% | 91.7% | 88.8% | 101% | 98% | 92.9%
6 | O=C(CCCSc1nc(-c2ccc(Cl)cc2)cc(-c2ccc(Cl)cc2)n1)NO | 15.1% | 5.07% (active) | 2.37% (active) | 14.6% | -15.3% (active) | 11.6% | -4.84% (active) | -23% (active) | 13.2% |  | 23.2% | 13.7% | 17.7% | 17.2% | 21% | -31.7% (active) | -2.15% (active) | 25% | 17.6% | -10.7% (active)
7 | Cc1ccc(-n2c(C)nn3c(=O)c4c5c(sc4nc23)CN(C)CC5)cc1 | 99.8% | 100% | 93.7% | 96.3% | 105% | 94.1% | 98.1% | 101% |  | 95.8% | 86.6% | 93.4% | 105% | 101% |  | 106% | 95.1% | 106% | 101% | 101%
8 | CCC(C)[C@H](NC(C)=O)C(=O)N[C@@H](CCCNC(=N)N)C(=O)N[C@@H](CCCCN)C(=O)N[C@@H](CC1CCC(O)CC1)C(=O)NC(C(=O)N[C@@H](CCSC)C(=O)N[C@@H](CCCNC(=N)N)C(=O)N[C@@]1(C)CCC/C=C\CCC[C@@](C)(C(=O)NC(C(=O)N[C@@H](CCC(=O)O)C(=O)N[C@@H](CC(C)C)C(=O)N[C@H](C(=O)N[C@@H](CCC(=O)O)C(N)=O)C(C)C)[C@@H](C)O)NC(=O)[C@H](CCC(N)=O)NC(=O)[C@H](CC(C)C)NC(=O)[C@H](CC(C)C)NC1=O)[C@@H](C)O (stereo partly drawn) | 93.7% | 95.4% | 102% | 98.8% | 86.4% | 47.9% | 101% | 97.7% |  | 75.6% | 90.6% | 107% | 110% | 98.9% | 99.1% | 102% | 109% | 94.6% | 100% | 99.6%
